Assay results: PubChem BioAssay (Tox21)
Inconclusive results are not listed. A number with no mark means an inactive call. The call rests on the fitted dose curve.

The molecules below were run against Thyrotropin receptor (Homo sapiens) (UniProt P16473) (assay: qHTS assay to identify small molecule antagonists of the thyroid stimulating hormone receptor (TSHR) signaling pathway (AID 1259385; further: nearly all actives have a fitted effect of over 20% in size)). Conditions: TSHR-HEK293 cAMP HTRF, TSH-stimulated antagonist mode; series mostly up to 92.4 µM; activity change, negative = inhibition: at the top concentration.
Sequence of Thyrotropin receptor (Homo sapiens) (P16473 whole entry, looked up): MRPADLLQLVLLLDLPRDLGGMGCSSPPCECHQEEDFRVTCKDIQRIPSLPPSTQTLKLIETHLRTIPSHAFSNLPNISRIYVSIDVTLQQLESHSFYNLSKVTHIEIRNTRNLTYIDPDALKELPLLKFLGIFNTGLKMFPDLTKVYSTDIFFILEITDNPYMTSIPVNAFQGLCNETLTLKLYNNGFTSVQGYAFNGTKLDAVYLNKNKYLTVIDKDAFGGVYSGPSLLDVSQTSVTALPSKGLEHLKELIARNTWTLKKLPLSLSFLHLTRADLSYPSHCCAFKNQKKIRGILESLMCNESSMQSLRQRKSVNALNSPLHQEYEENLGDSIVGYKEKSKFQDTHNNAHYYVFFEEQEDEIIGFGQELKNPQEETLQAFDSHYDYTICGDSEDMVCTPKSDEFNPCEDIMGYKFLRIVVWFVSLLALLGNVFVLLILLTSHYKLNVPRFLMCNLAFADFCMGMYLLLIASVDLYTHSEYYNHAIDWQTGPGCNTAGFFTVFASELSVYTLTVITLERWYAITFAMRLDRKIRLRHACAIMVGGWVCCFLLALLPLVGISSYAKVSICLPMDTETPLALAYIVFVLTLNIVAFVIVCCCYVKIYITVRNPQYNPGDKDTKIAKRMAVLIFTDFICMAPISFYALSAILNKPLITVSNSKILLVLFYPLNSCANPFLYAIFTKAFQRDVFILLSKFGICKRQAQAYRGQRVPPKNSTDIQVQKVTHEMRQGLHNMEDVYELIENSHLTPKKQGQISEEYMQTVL
In short: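 Antagonist mode: compound-treated TSHR-expressing HEK293 cells were stimulated with 1.5 ng/mL TSH (final) in presence of Ro20-1724 for 30 min at RT. HTRF cAMP detection after 1 h; each compound tested at 15 concentrations, triplicate.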
On the % scale 0 is the no-effect control and ±100 the full control effect.

SMILES	activity change, negative = inhibition
Cc1cc(NC(=O)C2=C(O)c3ccccc3S(=O)(=O)N2C)no1	2.49% [at 42.5 µM]
CCOC(=O)c1ccc(OC(=O)CCCCCN=C(N)N)cc1	-0.0431% [at 42.5 µM]
CCc1ccc(C=O)cc1	-1.71%
C=C(C)C(=O)OCCNC(C)(C)C	3.53%
On1nnc2ccccc21	0.452%
CC(=O)c1sc(C)nc1C	-0.389%
COc1ccc2nc(SCc3ncc(C)c(OC)c3C)[nH]c2c1	4.56% [at 42.5 µM]
CC1COc2ccccc2N1 (stereo not drawn)	-0.734%
C[Si](C)=O	-2.39% [at 8.39 µM]
COc1ccc(Br)c(C)c1	0.193%
COc1ccc2c(c1)C(=O)N(CCc1ccc(S(=O)(=O)NC(=O)NC3CCCCC3)cc1)C(=O)C2(C)C	-4.73% [at 42.5 µM]
O=C(OCC1(COC(=O)c2cccnc2)CCCC(COC(=O)c2cccnc2)(COC(=O)c2cccnc2)C1O)c1cccnc1	-6.9% [at 42.5 µM]
CC(=O)Nc1cccc(C)c1	0.895%
COC(=O)C1CC(=O)C(C(=O)OC)CC1=O (stereo not drawn)	0.232% [at 8.39 µM]
CCCCNc1ccc(C(=O)OCCN(C)C)cc1	-1.11% [at 42.5 µM]
O=C(O)Cc1cn(-c2ccccc2)nc1-c1ccc(Cl)cc1	-0.954% [at 42.5 µM]
COc1ccc2c(c1OC)C(=O)O[C@@H]2[C@H]1c2c(cc3c(c2OC)OCO3)CCN1C	0.756% [at 42.5 µM]
O=C1c2cccc3c2[C@H](CCC3)CN1[C@@H]1CN2CCC1CC2	5.69% [at 42.5 µM]
